Data on 7 molecules can be found in PubChem BioAssay (Tox21).

Values without a mark were called inactive. Inconclusive results are not listed. Activity calls are given as the source filed them. Unless noted, calls follow the shape of the full dose curve.

A short description of assay [1]: Nuclear factor erythroid 2-related factor 2/antioxidant responsive element (Nrf2/ARE) small molecule agonists: qHTS cell viability counter screen in human keratinocytes (AID 1919968; active = well fitted curve in the direction sought with a large enough effect in the repeat runs; an effect the other way counts as inactive or inconclusive; also: nearly all actives have a fitted effect of over 55% in size). The method in brief: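 Seed 1,500 KeratinoSens cells per well, then incubate 5 h at 37 C/5% CO2. Add compounds in DMSO and incubate 23 h. Add CellTiter-Fluor, wait 1 h and read fluorescence.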

Assay [2] is described as follows: Nuclear factor erythroid 2-related factor 2/antioxidant responsive element (Nrf2/ARE) small molecule agonists: luciferase reporter gene qHTS assay in human keratinocytes (AID 1919969). Also: nearly all actives have a fitted effect of over 35% in size. A general note: In a reporter assay the amount or activity of a reporter protein is the signal.
The target of assay [3] is Gonadotropin-releasing hormone receptor (Homo sapiens) (UniProt P30968). Nature of the assay: Human gonadotropin-releasing hormone receptor (GnRHR) small molecule agonists, calcium flux assay in GnRHR-HEK293 cells (AID 1920063). Also: nearly all actives have a fitted effect of over 35% in size. The method in brief: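 Cells: HEK293 stably expressing human GnRHR. Steps: overnight (18 h) culture, 1 h calcium dye loading at 37 C, compound addition, kinetic fluorescence read at 480/540 nm. Each compound tested at 15 concentrations in triplicate.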
Sequence of Gonadotropin-releasing hormone receptor (Homo sapiens) (P30968 whole entry, looked up): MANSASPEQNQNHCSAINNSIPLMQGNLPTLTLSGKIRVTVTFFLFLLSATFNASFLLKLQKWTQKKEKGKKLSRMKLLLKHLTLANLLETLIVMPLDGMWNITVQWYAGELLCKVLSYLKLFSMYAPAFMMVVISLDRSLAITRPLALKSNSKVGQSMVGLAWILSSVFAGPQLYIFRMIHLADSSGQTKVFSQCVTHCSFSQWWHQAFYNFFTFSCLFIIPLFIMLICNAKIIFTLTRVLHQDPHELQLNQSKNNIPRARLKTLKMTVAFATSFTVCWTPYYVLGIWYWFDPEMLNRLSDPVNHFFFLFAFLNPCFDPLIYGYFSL

Assay [4] in a line: G protein-coupled receptor (GPCR) small molecule agonists, calcium flux assay: HEK293 wild type cell line counter screen (AID 1920065). The method in brief:
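Counter-screen of the Tox21 10K library for non-specific calcium release: dye-loaded cells received compounds in DMSO and were monitored by kinetic fluorescence (480/540 nm, 3 min). Fifteen concentrations, run in triplicate.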
A general note: Calcium flux is commonly read through the fluorescence of an indicator in the cells.

Assay [5] can be described thus: p53 small molecule agonists, cell-based qHTS assay with human liver microsomes: qHTS cell viability counter screen (AID 1963579). Also: nearly all actives have a fitted effect of over 45% in size. The essentials:
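p53RE-bla cells (4,000/well) were pre-incubated 5 h at 37 C, then given compounds in DMSO plus human liver microsomes (0.5 mg/mL final) and NADPH (0.5 mg/mL final) for 16 h at 37 C. Viability was read by CellTiter-Glo luminescence.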
A general note: qHTS replaces the single test concentration by a dilution series.

Assay [6] can be described thus: p53 small molecule agonists, cell-based qHTS assay with rat liver microsomes: qHTS cell viability counter screen (AID 1963580). Also: nearly all actives have a fitted effect of over 45% in size. The essentials: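 Viability is assessed in parallel with the p53 reporter read: HCT-116 p53RE-bla cells receive compounds plus rat microsomes and NADPH (0.5 mg/mL final apiece), incubate 16 h at 37 C, and then CellTiter-Glo luminescence is recorded.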

A short description of assay [7]: p53 small molecule agonists, cell-based qHTS assay: qHTS cell viability counter screen (AID 1963581). Also: nearly all actives have a fitted effect of over 45% in size. The method in brief: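 Cells: HCT-116 with p53 response element-driven beta-lactamase. Treatment: 16 h, 37 C, compounds in DMSO. Read: CellTiter-Glo luminescence after 30 min RT.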
The target of assay [8] is 5-hydroxytryptamine receptor 2A (Homo sapiens) (UniProt P28223). Nature of the assay: 5-hydroxytryptamine receptor 2A (HTR2A) small molecule agonists, cell-based qHTS assay (AID 1963587). Also: nearly all actives have a fitted effect of over 30% in size. The method in brief: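 CHO cells stably expressing human HTR2A, plated 18 h, loaded with calcium dye 1 h at 37 C. Agonist mode: compounds added and intracellular calcium fluorescence recorded kinetically for 2 min at 1 sec intervals.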
Sequence of 5-hydroxytryptamine receptor 2A (Homo sapiens) (P28223 whole entry, looked up): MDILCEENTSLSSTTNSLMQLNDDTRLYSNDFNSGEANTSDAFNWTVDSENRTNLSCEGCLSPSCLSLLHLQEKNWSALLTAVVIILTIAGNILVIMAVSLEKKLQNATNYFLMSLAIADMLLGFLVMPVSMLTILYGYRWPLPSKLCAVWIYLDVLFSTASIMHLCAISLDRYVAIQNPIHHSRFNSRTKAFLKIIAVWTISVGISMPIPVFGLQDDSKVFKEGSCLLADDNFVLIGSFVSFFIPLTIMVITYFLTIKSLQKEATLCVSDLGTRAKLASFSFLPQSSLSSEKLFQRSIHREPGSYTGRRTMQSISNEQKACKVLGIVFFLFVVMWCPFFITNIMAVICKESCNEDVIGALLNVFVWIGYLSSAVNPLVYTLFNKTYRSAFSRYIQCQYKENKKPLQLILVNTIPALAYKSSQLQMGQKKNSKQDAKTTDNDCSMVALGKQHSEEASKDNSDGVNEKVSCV

Assay [9] addresses Muscarinic acetylcholine receptor M1 (Homo sapiens) (UniProt P11229). Nature of the assay: Cholinergic receptor muscarinic 1 (CHRM1) small molecule antagonists, cell-based qHTS assay (AID 1963588). Also: nearly all actives have a fitted effect of over 40% in size. The essentials:
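CHRM1-CHO calcium-flux assay, antagonist mode. Cells were seeded 18 h, dye-loaded 1 h at 37 C and given compound for 5 min at RT, then acetylcholine was added at 50nM. FDSS fluorescence was read 3 min; 15 concentrations, three runs.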

Assay [10] has the same target. Nature of the assay: Cholinergic receptor muscarinic 1 (CHRM1) small molecule agonists, cell-based qHTS assay (AID 1963589). Also: nearly all actives have a fitted effect of over 35% in size. The method in brief:
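Agonist-mode qHTS in CHO cells stably carrying human muscarinic M1. Intracellular calcium is tracked by fluorescence every second after compound transfer; each compound runs at 15 concentrations in three independent runs.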

A short description of assay [11]: cAMP Responsive Elements (CRE) small molecule agonists, cell-based qHTS assay (AID 1963590). The essentials:
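Agonist mode qHTS in CRE-bla HEK 293T cells: compounds dosed from DMSO for 3 h at 37 C/5% CO2, followed by LiveBLAzer B/G FRET substrate for 2 h at room temperature.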

A short description of assay [12]: cAMP Responsive Elements (CRE) small molecule antagonists, cell-based qHTS assay (AID 1963591; active = well fitted inhibition curve with a large enough effect in the signal ratio in the repeat runs, not every such curve was filed as active; the % refers to the signal ratio). The essentials: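 Antagonist mode: test compounds are co-incubated with the adenylyl cyclase activator NKH477 (0.25 uM final) on CRE-bla HEK293T cells for 3 h at 37 °C, followed by LiveBLAzer substrate loading.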
Assay [13] concerns the target Beta-2 adrenergic receptor (Homo sapiens) (UniProt P07550). Nature of the assay: Adrenergic beta2 receptor (ADRB2) small molecule antagonists, cell-based qHTS assay (AID 1963592). Also: series mostly up to about 92 µM; nearly all actives have a fitted effect of over 50% in size. The method in brief:
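Cells (CHO, stable ADRB2 overexpression) incubated 18-20hr at 37C; compounds added from DMSO; agonist mix (1nM isoproterenol, 100uM IBMX, 25uM Ro-20-1724) added; 0.5hr RT; d2-cAMP and anti-cAMP-cryptate added; 1hr RT; 665/615 nm read.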

For assay [14], the target named is D(2) dopamine receptor (Homo sapiens) (UniProt P14416). Nature of the assay: Dopamine D2 receptor (DRD2) small molecule antagonists, cell-based qHTS assay (AID 1963595; active = well fitted inhibition curve with a large enough effect in the signal ratio in the repeat runs, with a control signal flat; the % refers to the signal ratio; also: potency is read from the fitted curve at half-maximal effect). The essentials:
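Cells were plated and grown for 24 h at 37 °C. Ro20-1724 (0.1 mM final) went in first, then compound for 10 min. NKH477 (200 nM) with quinpirole (12 nM) followed for 30 min at RT, then HTRF detection reagents for 1 h.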

For assay [15], the target named is KiSS-1 receptor (Homo sapiens) (UniProt Q969F8). Nature of the assay: Human kisspeptin (KISS1R) small molecule agonists, calcium flux assay in KISS1R-HEK293 cells (AID 1920064; active = well fitted curve in the direction sought with a large enough effect in the repeat runs; an effect the other way counts as inactive or inconclusive). The essentials: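 Cells plated and incubated 18 h; dye added, 1 h at 37 C; compounds in DMSO pinned in; signal read at 480/540 nm every second for 3 min. Each compound tested at 15 concentrations in triplicate.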
Sequence of KiSS-1 receptor (Homo sapiens) (Q969F8 whole entry, looked up): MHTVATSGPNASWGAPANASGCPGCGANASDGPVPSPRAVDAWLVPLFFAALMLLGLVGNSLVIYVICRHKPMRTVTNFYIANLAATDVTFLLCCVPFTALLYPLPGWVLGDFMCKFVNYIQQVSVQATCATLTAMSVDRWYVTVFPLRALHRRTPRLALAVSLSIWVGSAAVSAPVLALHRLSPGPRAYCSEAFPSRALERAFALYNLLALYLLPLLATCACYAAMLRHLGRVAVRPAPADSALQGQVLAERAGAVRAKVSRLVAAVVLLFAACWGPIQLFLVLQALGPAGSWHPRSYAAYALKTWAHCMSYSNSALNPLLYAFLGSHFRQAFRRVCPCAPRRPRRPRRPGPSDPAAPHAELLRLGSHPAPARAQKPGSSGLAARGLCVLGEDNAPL

A short description of assay [16]: p53 small molecule agonists, cell-based qHTS assay with human liver microsomes (AID 1963577). The method in brief: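 p53RE-bla reporter cells were pre-incubated 5 h at 37 C, then treated with compounds plus human liver microsomes (0.5 mg/mL final) and NADPH (0.5 mg/mL final) for 16 h at 37 C. Beta-lactamase activity was read by LiveBLAzer fluorescence after 2 h at room temperature.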

Assay [17] is described as follows: p53 small molecule agonists, cell-based qHTS assay with rat liver microsomes (AID 1963578). The essentials:
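p53RE-bla cells were exposed to compounds together with rat liver microsomes (0.5 mg/mL final) and NADPH (0.5 mg/mL final) for 16 h at 37 C, then read by LiveBLAzer beta-lactamase fluorescence after 2 h at room temperature.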

Assay [18] can be described thus: p53 small molecule agonists, cell-based qHTS assay (AID 1963582; active = well fitted activation curve with a large enough effect in the signal ratio in the repeat runs, not every such curve was filed as active; the % refers to the signal ratio). The essentials: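 Quantitative HTS in p53RE-bla cells: after a 5 h settling period, compounds delivered in DMSO were left on cells for 16 h at 37 C, and reporter induction was measured as fluorescence following 2 h substrate loading.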
Assay [19] has as its target 5-hydroxytryptamine receptor 2A (Homo sapiens) (UniProt P28223). Nature of the assay: 5-hydroxytryptamine receptor 2A (HTR2A) small molecule antagonists, cell-based qHTS assay (AID 1963586). Also: nearly all actives have a fitted effect of over 45% in size. The essentials: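 Antagonist-mode intracellular calcium assay: DOI (4 nM) added after 5 min compound pre-incubation at room temperature to dye-loaded HTR2A-CHO cells. Fluorescence followed for 3 min, sampled every second.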

Assay [20] has as its target D(2) dopamine receptor (Homo sapiens) (UniProt P14416). Nature of the assay: Dopamine D2 receptor (DRD2) small molecule agonists, cell-based qHTS assay (AID 1963594). Also: nearly all actives have a fitted effect of over 35% in size. The method in brief: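 HEK293 cells stably expressing human DRD2, pre-treated with PDE inhibitor Ro20-1724 (0.1 mM final) and compound 10 min at room temperature, then stimulated with NKH477 (200nM […]) for 30 min. cAMP read by HTRF (665/620 nm).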
% is scaled to controls: 0 for no effect and ±100 for the full control effect.

Sequence of D(2) dopamine receptor (Homo sapiens) (P14416 whole entry, looked up): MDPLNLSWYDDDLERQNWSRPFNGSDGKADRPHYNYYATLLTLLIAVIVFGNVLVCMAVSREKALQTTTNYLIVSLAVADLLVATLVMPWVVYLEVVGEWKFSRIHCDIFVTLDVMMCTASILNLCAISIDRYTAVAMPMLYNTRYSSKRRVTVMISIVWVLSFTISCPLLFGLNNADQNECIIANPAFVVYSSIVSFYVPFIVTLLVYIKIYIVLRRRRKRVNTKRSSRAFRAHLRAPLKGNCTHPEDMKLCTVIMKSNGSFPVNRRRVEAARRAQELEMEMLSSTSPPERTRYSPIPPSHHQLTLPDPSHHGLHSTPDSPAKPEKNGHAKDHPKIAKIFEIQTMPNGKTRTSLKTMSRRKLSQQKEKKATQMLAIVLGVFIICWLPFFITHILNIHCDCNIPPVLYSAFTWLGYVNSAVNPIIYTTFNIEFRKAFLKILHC
Sequence of Beta-2 adrenergic receptor (Homo sapiens) (P07550 whole entry, looked up): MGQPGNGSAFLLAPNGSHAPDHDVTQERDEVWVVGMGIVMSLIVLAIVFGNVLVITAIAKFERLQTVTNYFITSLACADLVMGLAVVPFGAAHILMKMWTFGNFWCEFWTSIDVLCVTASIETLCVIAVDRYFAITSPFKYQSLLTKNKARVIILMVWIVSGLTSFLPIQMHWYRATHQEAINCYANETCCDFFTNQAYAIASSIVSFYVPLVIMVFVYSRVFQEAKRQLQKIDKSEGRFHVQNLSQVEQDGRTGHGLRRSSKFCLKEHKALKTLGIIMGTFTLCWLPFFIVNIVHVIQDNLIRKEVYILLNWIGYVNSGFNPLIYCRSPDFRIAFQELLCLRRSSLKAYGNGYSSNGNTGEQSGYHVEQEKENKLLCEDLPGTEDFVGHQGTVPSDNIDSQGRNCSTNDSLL
Sequence of Muscarinic acetylcholine receptor M1 (Homo sapiens) (P11229 whole entry, looked up): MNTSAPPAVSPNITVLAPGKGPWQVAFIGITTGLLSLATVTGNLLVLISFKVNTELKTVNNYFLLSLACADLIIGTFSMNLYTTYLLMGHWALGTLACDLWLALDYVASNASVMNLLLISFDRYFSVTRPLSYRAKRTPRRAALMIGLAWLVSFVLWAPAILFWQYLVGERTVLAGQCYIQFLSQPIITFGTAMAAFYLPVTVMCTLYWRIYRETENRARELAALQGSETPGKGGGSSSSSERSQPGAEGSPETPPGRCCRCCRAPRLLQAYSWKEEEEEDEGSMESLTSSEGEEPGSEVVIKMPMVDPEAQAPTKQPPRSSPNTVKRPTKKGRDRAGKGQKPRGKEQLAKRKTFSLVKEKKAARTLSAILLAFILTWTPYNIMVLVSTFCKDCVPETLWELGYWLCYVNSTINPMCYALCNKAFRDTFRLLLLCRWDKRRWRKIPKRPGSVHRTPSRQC

For the molecule `C=C(C)[C@H]1CN[C@H](C(=O)O)[C@H]1CC(=O)O`, the Potency result in [1], in assay [2], in assay [3], in assay [4], in assay [5] and in assay [6] was “inactive” each time. Besides, the Potency entry in assay [7], in [8], in assay [9], in [10], in assay [11] and in [12] was “inactive” throughout. The Potency entry in assay [13] and in assay [14] was “inactive” each time.
For `CCN(CC)C(=O)[C@@H]1C=C2c3cccc4[nH]cc(c34)C[C@H]2N(C)C1`, the Potency result in [1], in assay [2], in assay [15], in assay [4], in assay [16] and in assay [17] was “inactive” each time. In addition, the Potency entry in assay [5], in assay [6], in [7], in assay [18] and in assay [9] was “inactive” throughout.
Turning to `Clc1cccc2ccccc12`, the Potency result in [1], in assay [2], in assay [3], in assay [4], in assay [5] and in [6] was “inactive” in each case. For the same molecule, the Potency result in assay [19], in assay [8], in assay [9], in assay [10], in [12] and in assay [13] was “inactive” each time. Further, the Potency entry in assay [20] and in assay [14] was “inactive” throughout.
Regarding `NCC(CC(=O)O)c1ccc(Cl)cc1` (stereo not given), the results for the activity change, negative = cytotoxicity in assay [1], in assay [5] and in assay [6] were 20.7% [at 0.349 µM], -3.85% [at 0.249 µM] and 5.91% [at 0.249 µM], respectively. Further, the activity, positive = activation in [2] is 2.43% [at 0.349 µM]. The activity change in [3] is -1.11% [at 0.217 µM, hits give high values]. Also, the activation was 0.685% [at 0.217 µM] in assay [4], -1.8% [at 0.349 µM] in assay [11] and 0.37% [at 0.349 µM] in [20]. Moreover, the activity change, negative = inhibition is -4.66% [at 0.349 µM] in [12], 2.66% [at 0.349 µM] in assay [13] and 1.84% [at 0.348 µM] in assay [14].
Regarding `CC(C)(C)NC[C@H](O)c1ccc(O)cc1Cl`, the Potency entry in [1], in assay [2], in assay [15], in assay [4], in assay [16] and in assay [17] was “inactive” throughout. Also, the Potency entry in assay [5], in assay [6], in assay [18], in assay [8], in assay [9] and in assay [10] was “inactive” in each case. For the same molecule, the Potency result in assay [12] and in assay [20] was “inactive” in each case. Moreover, in assay [14], the Potency is 84.1 nM (active).
Consider `CC(C)CC(C)N` (stereo not given), for which the Potency entry in [1], in [2], in [15], in [4], in assay [16] and in assay [17] was “inactive” in each case. The Potency result in assay [6], in [7], in assay [18], in [8], in assay [9] and in [10] was “inactive” in each case. The Potency entry in assay [11], in assay [12], in assay [20] and in [14] was “inactive” in each case.
`CN1C2CCC(C)(C)C1CC(OC(=O)C(O)(c1cccs1)c1cccs1)C2` (stereo not given): the Potency result in [1], in assay [2], in assay [15], in [4], in [17] and in [5] was “inactive” each time. In addition, the Potency entry in [6], in assay [7], in assay [19], in [8], in assay [12] and in assay [13] was “inactive” each time. The Potency result in assay [20] and in assay [14] was “inactive” in each case.
